M1 ag: activates human CHRM1 receptor | CHO-K1 hM1, Fluo-8 calcium fluorescence, agonist mode; 0% DMSO, 100% acetylcholine EC100 | 360,000 tested, 0.33% active | P11229 | activation, % at 3 µM;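 active = activation above the run's mean compound activation plus 3 SD, cut at about 16% in these data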;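 note: peak over basal fluorescence ratio within a 140 s kinetic read after compound addition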
Target sequence (P11229 whole entry, looked up): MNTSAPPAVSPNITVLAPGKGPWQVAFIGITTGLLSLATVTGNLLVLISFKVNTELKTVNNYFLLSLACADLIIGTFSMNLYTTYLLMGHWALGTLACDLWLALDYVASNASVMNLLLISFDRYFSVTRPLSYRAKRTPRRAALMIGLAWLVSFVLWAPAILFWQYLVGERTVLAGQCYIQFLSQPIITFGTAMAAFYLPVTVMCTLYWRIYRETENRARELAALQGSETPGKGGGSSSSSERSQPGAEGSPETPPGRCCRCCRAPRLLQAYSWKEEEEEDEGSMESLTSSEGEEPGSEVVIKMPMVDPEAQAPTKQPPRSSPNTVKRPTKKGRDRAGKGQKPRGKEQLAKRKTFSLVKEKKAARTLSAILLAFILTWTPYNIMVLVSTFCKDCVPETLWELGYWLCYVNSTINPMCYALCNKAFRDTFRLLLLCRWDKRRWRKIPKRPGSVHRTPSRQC
M1 ag parental: counter-screen for M1 agonists: effect in parental CHO-K1 cells; Fluo-8 calcium fluorescence; scaled to maximal ATP response, vehicle zero; activation, % at 3 µM; 360,000 tested, 0.48% active; AID 602248; in the data active = activation above about 15%;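 note: untransfected CHO-K1 host cells lacking M1 receptor as counterscreen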
M1 PAM parental: counter-screen for M1 PAMs: effect in parental CHO-K1 cells | ATP EC20, Fluo-8 calcium fluorescence; 0% at ATP EC20, 100% at ATP max | activation, % at 3 µM | 360,000 tested, 0.02% active | AID 602247;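 active = activation above the run cutoff, the mean activation of all test compounds plus 3 SD, cut at about 40% in these data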;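 note: peak over basal fluorescence ratio in a 140 s read after ATP addition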
CHO-K1 Ca antag: counter-screen for M1 antagonists: effect in parental CHO-K1 cells. ATP-induced calcium, Fluo-8 fluorescence. inhibition, % at 3 µM. 360,000 tested, 0.6% active. AID 602250;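 active = inhibition above a per-plate cutoff, the plate's mean sample inhibition plus 3 SD, cut at about 24% in these data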;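 note: 0% = DMSO plus EC80 ATP and 100% = DMSO alone without ATP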
M1 PAM: potentiates human M1 receptor response to acetylcholine | P11229 | CHO-K1 hM1, Fluo-8 calcium fluorescence, ACh EC20; 0% = ACh EC20, 100% = maximal ACh | activation, % at 3 µM | 360,000 tested, 0.088% active | AID 588819; in the data active = activation above about 19%, passing the limit was not always enough
CHRM1 antagonist: blocks human M1 muscarinic receptor. P11229. CHO-K1 hM1, Fluo-8 calcium fluorescence, ACh EC80 antagonist. inhibition, % at 3 µM. 360,000 tested, 1.3% active. AID 588852;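 active = percent inhibition above its own plate's cutoff, namely the mean of that plate's compound wells plus 3 SD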;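 note: peak over basal fluorescence ratio during 140 s after agonist addition; 0% = ACh EC80 plus DMSO and 100% = DMSO alone without agonist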
Active calls of the source: *. An excerpt weighted towards active compounds, which were near 2.3% of everything screened.

What do the screens show for `OCCCNCc1ccc(N(c2ccccc2)c2ccccc2)cc1`?
M1 ag: -9; M1 ag parental: 5; M1 PAM parental: -2; CHO-K1 Ca antag: 3; M1 PAM: -31; CHRM1 antagonist: 71*

Results for CS(=O)(=O)c1ccc2nc(NC(=O)c3ccc(Cn4cc(Br)cn4)o3)sc2c1 ?
M1 ag: -2; M1 ag parental: 4; M1 PAM parental: -21; CHO-K1 Ca antag: 11; M1 PAM: -7; CHRM1 antagonist: 17

What do the screens show for `O=S1(=O)CC(N2CC=CC2)CN1Cc1ccc(F)cc1` (centres undefined)?
M1 ag: 8; M1 ag parental: 0; M1 PAM parental: -9; CHO-K1 Ca antag: 29*; M1 PAM: 17; CHRM1 antagonist: -1

Results for COCCC(=O)N1CCC(Oc2ccc(C(=O)NCc3cccc(C)n3)cc2)CC1 ?
M1 ag: -1; M1 ag parental: 0; M1 PAM parental: -17; CHO-K1 Ca antag: -4; M1 PAM: 11; CHRM1 antagonist: -8

What do the screens show for `Cc1ccc(S(=O)(=O)N2CCC(N3CCN(C)CC3)CC2)cc1Cl`?
M1 ag: -14; M1 ag parental: 0; M1 PAM parental: 4; CHO-K1 Ca antag: -15; M1 PAM: -21; CHRM1 antagonist: 42*

Results for CCOC(=O)CC(NS(=O)(=O)c1ccc(OC)c(C)c1)c1cccc([N+](=O)[O-])c1 (centres undefined) ?
M1 ag: -7; M1 ag parental: 1; M1 PAM parental: -3; CHO-K1 Ca antag: -1; M1 PAM: 10; CHRM1 antagonist: -9

What do the screens show for `CCN(CC)c1ccc2nc3ccccc3[n+](CC)c2c1`?
M1 ag: -10; M1 ag parental: 0; M1 PAM parental: 16; CHO-K1 Ca antag: -12; M1 PAM: -30; CHRM1 antagonist: 69*

Results for CC1CC(=O)C2=C(C1)Nc1ncnn1C2c1ccccc1 (centres undefined) ?
M1 ag: -1; M1 ag parental: 0; M1 PAM parental: -1; CHO-K1 Ca antag: 28*; M1 PAM: 11; CHRM1 antagonist: 6

Results for COc1ccc(N(S(=O)(=O)c2ccccc2)S(=O)(=O)c2ccccc2)c(N)c1 ?
M1 ag: -3; M1 ag parental: 4; M1 PAM parental: -15; CHO-K1 Ca antag: 3; M1 PAM: -10; CHRM1 antagonist: 14

How did COc1ccc(F)cc1S(=O)(=O)NCC(=O)NCc1cc(=O)n(C)c(=O)n1C do in these assays?
M1 ag: -2; M1 ag parental: 1; M1 PAM parental: 17; CHO-K1 Ca antag: -21; M1 PAM: 3; CHRM1 antagonist: -7

Results for O=C(N/N=C/c1cccnc1)/C(=C\c1cccs1)NC(=O)c1ccccc1 ?
M1 ag: -3; M1 ag parental: 19*; M1 PAM parental: 17; CHO-K1 Ca antag: -1; M1 PAM: -1; CHRM1 antagonist: 5

What do the screens show for `Cc1cc(C)c(S(=O)(=O)N2CCOC2CNC(=O)C(=O)NCc2ccncc2)c(C)c1` (centres undefined)?
M1 ag: -5; M1 ag parental: 0; M1 PAM parental: 5; CHO-K1 Ca antag: 21; M1 PAM: 0; CHRM1 antagonist: 1

How did CCN(CC)C(=O)C1CCCN(c2ncnc3c2cnn3-c2cccc(C)c2)C1 (centres undefined) do in these assays?
M1 ag: -5; M1 ag parental: 1; M1 PAM parental: 16; CHO-K1 Ca antag: -9; M1 PAM: -2; CHRM1 antagonist: 2

Results for COc1ccc(C2c3cc(OC)c(OC)cc3CCN2C(=O)c2ccccc2)cc1OC (centres undefined) ?
M1 ag: 0; M1 ag parental: 0; M1 PAM parental: 4; CHO-K1 Ca antag: 0; M1 PAM: 3; CHRM1 antagonist: -1

How did COCCn1cnc2c1c(=O)n(CC(=O)OCC(=O)NCC(F)(F)F)c(=O)n2Cc1ccccc1 do in these assays?
M1 ag: 2; M1 ag parental: 1; M1 PAM parental: 22; CHO-K1 Ca antag: -18; M1 PAM: 9; CHRM1 antagonist: -8

What do the screens show for `CCOC(=O)CSc1nnc(CNc2ccc(Cl)cc2)n1Cc1ccccc1`?
M1 ag: 3; M1 ag parental: 7; M1 PAM parental: 0; CHO-K1 Ca antag: 12; M1 PAM: -7; CHRM1 antagonist: 24

Results for Cc1ccc(NC(=O)CCCCCC2NC(=O)NC2C)cc1 (centres undefined) ?
M1 ag: -4; M1 ag parental: 1; M1 PAM parental: 18; CHO-K1 Ca antag: -12; M1 PAM: 6; CHRM1 antagonist: -8

Results for CS(=O)(=O)Nc1ccc(-c2cccc3nccn23)cc1 ?
M1 ag: -2; M1 ag parental: 0; M1 PAM parental: 0; CHO-K1 Ca antag: 6; M1 PAM: -12; CHRM1 antagonist: 24*

Results for O=[N+]([O-])c1cccc(COc2ccc(CN3CCOCC3)cc2)c1 ?
M1 ag: -4; M1 ag parental: 2; M1 PAM parental: 16; CHO-K1 Ca antag: -13; M1 PAM: -26; CHRM1 antagonist: 49*

Results for COC(=O)c1ccc(CN2CCC(Oc3cccc(C(=O)N4CCOCC4)c3)CC2)cc1 ?
M1 ag: 18*; M1 ag parental: 3; M1 PAM parental: 1; CHO-K1 Ca antag: 4; M1 PAM: -18; CHRM1 antagonist: 84*

Results for CCc1nc2ccc(C(=O)NCCOc3ccc(OC)cc3)cn2c1N(C)Cc1ccc(OC)cc1 ?
M1 ag: -6; M1 ag parental: 4; M1 PAM parental: 6; CHO-K1 Ca antag: 7; M1 PAM: -20; CHRM1 antagonist: 30*

Results for COc1ccc(OCc2cc(C(=O)NCCN3CCCc4ccccc43)no2)c(Cl)c1 ?
M1 ag: -5; M1 ag parental: 2; M1 PAM parental: 5; CHO-K1 Ca antag: -4; M1 PAM: -22; CHRM1 antagonist: 53*

What do the screens show for `CCC(C)CNC(=O)c1[nH]c(C(F)(F)F)nc1-c1ccccc1` (centres undefined)?
M1 ag: 2; M1 ag parental: 1; M1 PAM parental: -8; CHO-K1 Ca antag: 8; M1 PAM: 0; CHRM1 antagonist: -23

What do the screens show for `O=C(CN1C(=O)CSc2ccc(S(=O)(=O)N3CCOCC3)cc21)NCCCN1CCOCC1`?
M1 ag: -3; M1 ag parental: 0; M1 PAM parental: -8; CHO-K1 Ca antag: -1; M1 PAM: 4; CHRM1 antagonist: -1

What do the screens show for `COc1cccc(CN2CCN(C(=O)c3ccc(-c4ccccc4)cc3)CC2)c1OC`?
M1 ag: -9; M1 ag parental: 16*; M1 PAM parental: 10; CHO-K1 Ca antag: 10; M1 PAM: 8; CHRM1 antagonist: -3

What do the screens show for `O=C1C2CC=CCC2C(=O)N1Cc1nnc(-c2ccccc2Br)o1` (centres undefined)?
M1 ag: -2; M1 ag parental: 3; M1 PAM parental: 28; CHO-K1 Ca antag: -23; M1 PAM: 6; CHRM1 antagonist: -26

How did O=C(Cc1ccccc1F)Nc1nc(-c2ccc(F)c(F)c2)cs1 do in these assays?
M1 ag: -8; M1 ag parental: 6; M1 PAM parental: 7; CHO-K1 Ca antag: -7; M1 PAM: -16; CHRM1 antagonist: 9

Screening results deposited in PubChem BioAssay by The Scripps Research Institute Molecular Screening Center.
